# High-throughput results deposited in PubChem BioAssay by several laboratories.
# Anthrax LF inh2: blocks Bacillus anthracis lethal factor protease. P15917. multiplex microsphere protease cleavage assay, LF. inhibition, % at 10 µM. 0.12% of 360,000 active; note: plate controls were buffer without enzyme for full effect and enzyme alone for no effect
# BoNT-A LC inh2: blocks Botulinum neurotoxin A light chain protease. inhibition, % at 10 µM. AID 588499. 0.17% of 360,000 active. multiplex microsphere protease substrate cleavage, flow cytometry; note: plate controls were buffer without enzyme for full effect and enzyme alone for no effect
# Autofluor counter: counter-screen for toxin protease inhibitors: compound fluorescence; compound autofluorescence counterscreen, microsphere flow cytometry; stronger effect = higher value; fluorescence intensity (concentration not given with the values); 3.1% of 360,000 active; in the data active = fluorescence intensity above about 16000; inconclusive = no clear call, values can overlap the other calls
# MazEF act: MazEF (E. coli) toxin RNase activation | P0AE70 | FAM/BHQ RNA-DNA oligo cleavage fluorescence, 5 h | activation, % at 20 µM | 0.32% of 350,000 active; in the data active = activation above about 50%
# Target sequence (P0AE70 whole entry, looked up): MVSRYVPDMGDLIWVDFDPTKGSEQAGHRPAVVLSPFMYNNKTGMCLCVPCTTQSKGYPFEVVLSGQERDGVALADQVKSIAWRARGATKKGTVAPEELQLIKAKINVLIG
# BoNT F protease: blocks Botulinum neurotoxin F light chain protease | Multiplex microsphere protease cleavage assay, flow cytometry | inhibition, % at 10 µM | 0.22% of 360,000 active; in the data active = inhibition above about 35%, passing the limit was not always enough; inconclusive = no clear call, values can overlap the other calls; note: plate controls were buffer without enzyme for full effect and enzyme alone for no effect
# Vc quorum ag: quorum light induction in luxS cqsA deficient V. cholerae. activation, % at 18.7 µM. V. cholerae BH1578 lux reporter, luminescence, 6 h. 0.16% of 350,000 active; in the data active = activation mostly above about 9.7%, no sharp cut-off; inconclusive = no clear call, values can overlap the other calls; inactive = mostly below about 3.7%
# Active calls of the source: *; i = inactive; ? = inconclusive; nt = no result given; + = active, no number. Rows were chosen to be rich in hits. Some 3.9% of all compounds tested hit in one or more screens of this group. Cut-off read from the data, not from the text of the source, unless noted: active = inhibition above about 30%; inconclusive = no clear call, values can overlap the other calls; inactive = below that.
SMILES,Anthrax LF inh2,BoNT-A LC inh2,Autofluor counter,MazEF act,BoNT F protease,Vc quorum ag
COC(=O)c1cc(OC)c(OC)cc1NC(=S)N1CCCCC1,2,5,20422*,4,8,0
Cc1ccc(/C=C/C(=O)OCC(=O)NCc2ccccc2)o1,0,-2,6338,3,-7,-1
COc1ccc(N2C(=O)[C@@H]3[C@H](C2=O)[C@H](C(C)=O)N2c4ccccc4C=C[C@@H]32)cc1,-8,-2,3740,-18,?,0
O=C(Nc1ccc2c(c1)OCCO2)c1cccc(S(=O)(=O)N2CCOCC2)c1,-1,1,23080*,2,1,1
Cc1nn(Cc2c(F)c(F)c(F)c(F)c2F)c(C)c1NC(=O)c1ccc(COc2ccccc2Cl)o1,0,15,19196*,-5,15,1
CN(CC(=O)N(C)CC(=O)Nc1c(Cl)cccc1Cl)Cc1ccc(Br)s1,-4,0,4980,6,4,i
Cc1c(Cl)cccc1NC(=O)CSc1nnc(CCNC(=O)OC(C)(C)C)o1,-1,2,22523*,6,4,-6
O=C(Nc1ccc(OC(F)(F)F)cc1)c1cccc(-n2cnnn2)c1,-2,0,5996,-2,4,i
CC1CCN(S(=O)(=O)c2ccc(NC(=O)CCNC(=O)c3ccc(Cl)cc3)cc2)CC1,-2,-4,?,-4,-7,i
NC(c1csc(Nc2ccc(C(=O)NCCCO)cn2)n1)c1ccccc1Cl (centres undefined),-4,-1,3354,nt,-3,i
Cc1ccc(-c2ocnc2C(=O)N2CCOCC2)cc1,-2,-4,3033,5,2,i
CCN(CC)S(=O)(=O)c1ccc2[nH]c(=O)cc(C(=O)NCC3CCCO3)c2c1 (centres undefined),-4,-4,6487,5,-7,i
Cn1c2c(c(=O)[nH]c1=O)C(c1ccc(O)cc1)C1=C(N2)c2ccccc2C1=O (centres undefined),-6,0,4288,8,0,25*
O=C(NC1CCCCC1)N1CCN(C2CCCCC2)CC1,-4,-1,23605*,-21,-3,i
O=C(COc1ccccc1Br)NCc1ccccn1,-1,0,22895*,4,1,0
CCO/C(C)=N/Oc1cc(OC)cc(OC)c1,6,0,5225,nt,-3,nt
CCN(CC)C(=O)CSc1nc2c(sc(=S)n2CC)c(=O)n1-c1ccccc1,-7,?,22153*,-2,-4,4
NC(=O)c1ccc(NC(=O)C2CCCO2)cc1 (centres undefined),8,0,4387,2,?,-7
CCN(CC)CC1C(=O)N(c2ccc(OC)cc2)C1c1ccccc1 (centres undefined),9,-4,3749,10,-18,0
CCC12CSc3nc(Cl)ccc3N1C(=O)C(=O)N2C (centres undefined),?,2,3598,0,40*,0
CCOc1cccc(C2C(C(=O)c3ccc(C)o3)=C(O)C(=O)N2Cc2ccncc2)c1 (centres undefined),-5,0,3326,-4,16,-1
CN1CCN(S(=O)(=O)c2cccc([N+](=O)[O-])c2)CC1,-1,0,20528*,-3,-1,i
O=c1[nH]c2cc3c(cc2cc1C(c1nnnn1CC1CCCO1)N1CCCCCC1)OCCO3 (centres undefined),1,-4,22706*,-5,-6,i
CCC(CC)NC(=O)COC(=O)c1ccc(NS(=O)(=O)c2ccc3c(c2)OCCO3)cc1,-5,?,23057*,0,-6,i
CC(C)C[C@H]1CN=C(Nc2ccccc2)N1CC1CCC(C)CC1 (some centres undefined),-6,0,3595,11,-15,0
SMILES,Anthrax LF inh2,BoNT-A LC inh2,Autofluor counter,MazEF act,BoNT F protease,Vc quorum ag
O=C(NCc1ccco1)c1cc(-c2ccco2)on1,-2,?,16474*,6,-2,i
Cc1cc(Cl)ccc1OCCCC(=O)N1CCN(S(=O)(=O)c2ccccc2)CC1,0,-1,4998,5,-6,4
COc1cc(NC(=O)c2ccc3c(c2)S(=O)(=O)N=C2CCCCCN23)cc(OC)c1,-2,-3,6462,6,-6,i
COC(=O)CC1(C(=O)OC)Nc2cc(Cl)c(Cl)cc2S(=O)(=O)N1O (centres undefined),0,0,3891,123*,-1,i
COc1ccc(CC(=O)OCC(=O)NC(=O)NC23CC4CC(CC(C4)C2)C3)cc1,-1,-1,24237*,-3,-1,i
COCCn1c(-c2ccc(-c3ccc([N+](=O)[O-])cc3Br)o2)nc2c1c(=O)[nH]c(=O)n2CC(C)C,11,24,4801,98*,9,1
COc1cccc(CN2CCN(c3cccc(C(F)(F)F)c3)CC2)c1OC,-5,-1,16287*,-8,-5,i
C=CC[C@H](CC(=O)NCCO)C(=O)N[C@@H](COC(=O)[C@@H](CC=C)Cc1ccc(F)cc1)Cc1ccccc1,2,0,3901,0,4,5
COCCN1CSC(=S)N(Cc2ccco2)C1,0,4,21084*,1,6,0
CN(C(=O)Nc1ccc(Cl)cc1)c1c2c(nn1C)CCCC2,-3,?,23809*,2,-6,i
Cc1cc(NC(=O)NC(=O)c2ccccc2NC(=O)C(C)N)ccc1Oc1ncc(Br)cn1 (centres undefined),0,1,3474,1,7,1
CN(C(=O)COC(=O)c1ccccc1NCc1ccco1)c1c(N)n(Cc2ccccc2)c(=O)[nH]c1=O,0,1,5452,3,-7,3
COc1cccc(N2CCN(Cc3cccnc3)CC2)c1,-4,0,20710*,5,-4,0
CCc1c(C)[nH]n(-c2ccc(Oc3ccccc3)c(S(=O)(=O)O)c2)c1=O,-1,?,22582*,-5,-2,-3
Cc1ccc(S(=O)(=O)NC2CCCCC2)c(C)c1NS(C)(=O)=O,-3,0,3232,-6,2,-1
Clc1ccccc1CSc1ncn(-c2ccccc2)n1,2,2,21905*,-7,0,i
N#Cc1cnn2ccn(C3OC(CO)C(O)C3O)c12 (centres undefined),13,0,6233,8,12,0
C1CCCN(CCCCN2CCCCCC2)CC1,-5,5,21776*,5,4,1
Cc1ccc(N(CC(=O)N2CCOCC2)S(C)(=O)=O)cc1C,1,?,20113*,-2,1,i
CCOC(=O)C1=C(c2ccccc2)NC(SCC(N)=O)=C(C#N)C1c1cccnc1 (centres undefined),-2,3,19434*,6,4,6
CSc1ccc(C(O)c2ncc(-c3ccc(F)cc3)[nH]2)cc1 (centres undefined),1,0,3590,nt,3,i
Cc1cc(C(=O)Nc2ccc(S(=O)(=O)Nc3nccs3)cc2)c(C)o1,-2,-2,24552*,5,-3,0
Cc1cc(NC(=O)CN2C(=O)NC3(CCCCC3)C2=O)ccc1N1CCCC1,-5,-1,5447,6,-19,-1
CCOC(=O)N1CCN(c2cc(N)c([N+](=O)[O-])cc2F)CC1,0,1,20374*,-9,0,0
CC12CCC(=O)N1C(C(=O)OCc1c(Cl)cccc1Cl)CS2 (centres undefined),6,1,3826,0,11,-16
CC1(C)C/C(=N\O)c2cc3c(nc2C1)CCCC3,-1,-3,23918*,-4,-6,i
